Results filed as inconclusive are left out. Activity calls are given as the source filed them. Rule for the calls, unless noted: active = hit-call score of the fitted dose curve at least 0.9, where 1 is the maximum; inactive = score below 0.9.
assay: CCTE_Harrill_HTTr_Viability_MCF7: CCTE's 6-hour Cell Viability Assessment for the High-Throughput Transcriptomics (HTTr) Platform, in MCF-7 cells cultured in DMEM + 10% fetal bovine serum, Harrill Lab (AID 2284010)
Procedure, shortened: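 PI exclusion, high-content imaging; 8-pt dilution series, 6 h exposure; bidirectional fit vs DMSO (neg. ctrl/baseline); gain of signal = loss of membrane integrity.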

Row | SMILES | outcome
1 | CC(=O)c1cccc2ccccc12 | inactive
2 | CCCCCCCCCCCCCCCC=O | inactive
3 | CC1CN(c2cc3c(cc2F)c(=O)c(C(=O)O)cn3-c2ccc(F)cc2F)CCN1 (stereo not drawn) | inactive
4 | Clc1ccc(-c2nc3sccn3c2/C=N/OCc2ccc(Cl)c(Cl)c2)cc1 | inactive
5 | CC(=O)C(O)O | inactive
6 | NCCNCCNCCNCCN | inactive
7 | C/C(=C\c1ccc(C(=O)O)cc1)c1ccc2c(c1)C(C)(C)CCC2(C)C | inactive
8 | O=c1ccc2ccc(O)cc2o1 | inactive
9 | O=C(O)c1ccccc1C(=O)OC1CCCCC1 | inactive
10 | OCCC1CCCCN1 (stereo not drawn) | inactive
11 | CCOCCOC(=O)C=Cc1ccc(OC)cc1 | inactive
12 | NC[C@H](O)c1ccc(O)c(O)c1 | inactive
13 | O=CO | inactive
14 | OCCS | inactive
15 | CO[Si](OC)OC | inactive
16 | O=C[C@H](O)[C@@H](O)[C@@H](O)CO | inactive
17 | CCOC(=O)[C@@H](C)Oc1ccc(Oc2cnc3cc(Cl)ccc3n2)cc1 | inactive
18 | Cc1ccc2[nH]c3cc4c(=O)c5cc(C)ccc5[nH]c4cc3c(=O)c2c1 | inactive
19 | CC(CC(C)(C)C)CC(C)(C)C | inactive
20 | CCCCCC1=C(C)CCC1=O | inactive

assay: CCTE_Harrill_HTTr_Apoptosis_MCF7: CCTE's 6-hour Apoptosis Assessment for the High-Throughput Transcriptomics (HTTr) Platform, in MCF-7 cells cultured in DMEM + 10% fetal bovine serum, Harrill Lab (AID 2284011)
Procedure, shortened: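 High-content imaging of CellEvent Caspase 3/7 Green signal follows a six-hour exposure, with eight concentrations per chemical. MCF-7 cells grown in DMEM plus 10% fetal bovine serum; activity fitted in both directions against DMSO.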

Row | SMILES | outcome
21 | CCCCCCCCOC(=O)c1ccccc1C(=O)O | inactive
22 | Cc1ncc(C[n+]2csc(CCO)c2C)c(N)n1 | inactive
23 | C=O.C=O.C=O.C=O.C=O.[Fe] | inactive
24 | Cc1cc(N=Nc2c(O)ccc3ccccc23)c(S(=O)(=O)O)cc1Cl | inactive
25 | CCC(=O)O[C@H]1[C@H](O[C@@H]2[C@@H](C)[C@H](O[C@H]3C[C@@](C)(OC)[C@@H](O)[C@H](C)O3)[C@@H](C)C(=O)O[C@H](CC)[C@@](C)(O)[C@H](O)[C@@H](C)C(=O)[C@H](C)C[C@@]2(C)O)O[C@H](C)C[C@@H]1N(C)C | inactive
26 | CC(=O)C(=NNc1ccc(-c2ccc(NN=C(C(C)=O)C(=O)Nc3ccc(C)cc3C)c(Cl)c2)cc1Cl)C(=O)Nc1ccc(C)cc1C | inactive
27 | CCOC(=O)c1ccccc1C(=O)O | inactive
28 | CCOC(=O)C(C)CC (stereo not drawn) | inactive
29 | O=c1cc(-c2ccccc2)oc2c1ccc1ccccc12 | inactive
30 | COc1c2occc2c(OC)c2c(=O)cc(C)oc12 | inactive
31 | Nc1c(S(=O)(=O)O)cc(Nc2ccccc2)c2c1C(=O)c1ccccc1C2=O | inactive
32 | C=C1CCC2CC1C2(C)C (stereo not drawn) | inactive
33 | CCCCN1C(=O)c2ccccc2C1=O | inactive
34 | CCOc1ccc2ccccc2c1 | inactive
35 | CC1=CC(=O)C(C(C)C)CC1 (stereo not drawn) | inactive
36 | CCCCc1nc(Cl)c(CO)n1Cc1ccc(-c2ccccc2-c2nnn[nH]2)cc1 | inactive
37 | Nc1nc2nc[nH]c2c(=O)[nH]1 | inactive
38 | CCCCOC(=O)/C=C/C(=O)OCCCC | inactive
39 | CN1[C@@H]2CC[C@H]1CC(OC(=O)C(CO)c1ccccc1)C2 (stereo partly drawn) | inactive
40 | CC(=O)c1cccc2ccccc12 | inactive

Row | SMILES | outcome
41 | CCCCCCCCCCCCCCCC=O | inactive
42 | CC1CN(c2cc3c(cc2F)c(=O)c(C(=O)O)cn3-c2ccc(F)cc2F)CCN1 (stereo not drawn) | inactive
43 | Clc1ccc(-c2nc3sccn3c2/C=N/OCc2ccc(Cl)c(Cl)c2)cc1 | inactive
44 | CC(=O)C(O)O | inactive
45 | NCCNCCNCCNCCN | inactive
46 | C/C(=C\c1ccc(C(=O)O)cc1)c1ccc2c(c1)C(C)(C)CCC2(C)C | inactive
47 | O=c1ccc2ccc(O)cc2o1 | inactive
48 | O=C(O)c1ccccc1C(=O)OC1CCCCC1 | inactive
49 | OCCC1CCCCN1 (stereo not drawn) | inactive
50 | CCOCCOC(=O)C=Cc1ccc(OC)cc1 | inactive
51 | NC[C@H](O)c1ccc(O)c(O)c1 | inactive
52 | O=CO | inactive
53 | OCCS | inactive
54 | CO[Si](OC)OC | inactive
55 | O=C[C@H](O)[C@@H](O)[C@@H](O)CO | inactive
56 | CCOC(=O)[C@@H](C)Oc1ccc(Oc2cnc3cc(Cl)ccc3n2)cc1 | inactive
57 | Cc1ccc2[nH]c3cc4c(=O)c5cc(C)ccc5[nH]c4cc3c(=O)c2c1 | inactive
58 | CC(CC(C)(C)C)CC(C)(C)C | inactive
59 | CCCCCC1=C(C)CCC1=O | inactive

assay: CCTE_Harrill_HTTr_CellCount_MCF7: CCTE's Cell Proliferation Assessment for the High-Throughput Transcriptomics (HTTr) Platform, Harrill Lab (AID 2284012; active = hit-call score of the fitted dose curve at least 0.9, where 1 is the maximum;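 note: count of Hoechst-stained nuclei per well by high-content imaging in MCF-7 cells; cells exposed to compound for six hours; intended direction is loss of nuclei count meaning fewer cells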)
Procedure, shortened: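 Readout: Hoechst nuclear count by high-content imaging. MCF-7, 8-point dilution series, 6 h exposure. Bidirectional fit vs DMSO baseline.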

Row | SMILES | outcome
60 | CCCCCCCCOC(=O)c1ccccc1C(=O)O | inactive
61 | Cc1ncc(C[n+]2csc(CCO)c2C)c(N)n1 | inactive
62 | Cc1cc(N=Nc2c(O)ccc3ccccc23)c(S(=O)(=O)O)cc1Cl | inactive
63 | CCC(=O)O[C@H]1[C@H](O[C@@H]2[C@@H](C)[C@H](O[C@H]3C[C@@](C)(OC)[C@@H](O)[C@H](C)O3)[C@@H](C)C(=O)O[C@H](CC)[C@@](C)(O)[C@H](O)[C@@H](C)C(=O)[C@H](C)C[C@@]2(C)O)O[C@H](C)C[C@@H]1N(C)C | inactive
64 | CC(=O)C(=NNc1ccc(-c2ccc(NN=C(C(C)=O)C(=O)Nc3ccc(C)cc3C)c(Cl)c2)cc1Cl)C(=O)Nc1ccc(C)cc1C | inactive
65 | O=c1cc(-c2ccccc2)oc2c1ccc1ccccc12 | inactive
66 | COc1c2occc2c(OC)c2c(=O)cc(C)oc12 | inactive
67 | Nc1c(S(=O)(=O)O)cc(Nc2ccccc2)c2c1C(=O)c1ccccc1C2=O | inactive
68 | C=C1CCC2CC1C2(C)C (stereo not drawn) | inactive
69 | CCOc1ccc2ccccc2c1 | inactive
70 | CC1=CC(=O)C(C(C)C)CC1 (stereo not drawn) | inactive
71 | CCCCc1nc(Cl)c(CO)n1Cc1ccc(-c2ccccc2-c2nnn[nH]2)cc1 | inactive
72 | Nc1nc2nc[nH]c2c(=O)[nH]1 | inactive
73 | CN1[C@@H]2CC[C@H]1CC(OC(=O)C(CO)c1ccccc1)C2 (stereo partly drawn) | inactive
74 | CCCCCCCCCCCCCCCC=O | inactive
75 | CC1CN(c2cc3c(cc2F)c(=O)c(C(=O)O)cn3-c2ccc(F)cc2F)CCN1 (stereo not drawn) | inactive
76 | CC(=O)C(O)O | inactive
77 | NCCNCCNCCNCCN | inactive
78 | C/C(=C\c1ccc(C(=O)O)cc1)c1ccc2c(c1)C(C)(C)CCC2(C)C | inactive
79 | O=c1ccc2ccc(O)cc2o1 | inactive
80 | O=C(O)c1ccccc1C(=O)OC1CCCCC1 | inactive
81 | CCOCCOC(=O)C=Cc1ccc(OC)cc1 | inactive
82 | NC[C@H](O)c1ccc(O)c(O)c1 | inactive
83 | OCCS | inactive
84 | CO[Si](OC)OC | inactive
85 | O=C[C@H](O)[C@@H](O)[C@@H](O)CO | inactive
86 | Cc1ccc2[nH]c3cc4c(=O)c5cc(C)ccc5[nH]c4cc3c(=O)c2c1 | inactive
87 | CC(CC(C)(C)C)CC(C)(C)C | inactive
88 | CCCCCC1=C(C)CCC1=O | inactive

Reference: PubChem BioAssay (EPA / NIEHS)
